# Most compounds without a hit are left out; they make up all but 19% or so of the library.
# CHX counter: counter-screen for Shiga toxin inhibitors: cycloheximide protein synthesis inhibition; hit rate 12% among 300,000; max response, %; AID 2314; cell reporter, cycloheximide protein synthesis inhibition counterscreen; in the data active = max response mostly above about 13%, no sharp cut-off; inactive = mostly below about 14%; also: read at 38.3 µM for the half of the compounds with a filed dose; 0% is about no effect
# Pf growth 96h: P. falciparum growth inhibition at 96 hour, primary screen for plastid delayed-death inhibitors. Potency, µM (doses to about 28.7 µM), for the others: top-dose activity change, negative = inhibition, most hits filed as inhibitors. P. falciparum luciferase reporter growth, 96 h. hit rate 6.9% among 320,000; also: potency is read from the fitted curve at half-maximal effect; % is scaled to controls: 0 for no effect and ±100 for the full control effect
#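 Parasite growth measured via integrated firefly luciferase reporter in P. falciparum. Infected erythrocytes at 2% hematocrit, 0.05% parasitemia final were treated 96 hours at 37 C under 5% CO2, and luminescence was read.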
# AMA1 RON2 block: inhibitors of Plasmodium falciparum AMA1-RON2 interaction. hit rate 0.2% among 360,000. AlphaScreen AMA1-biotinylated RON2 peptide binding. AID 720542. Potency, µM (series often up to 58.2 µM), inactives show top-dose activity change, negative = inhibition, hits mostly inhibitors;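 also: potency is read from the fitted curve at half-maximal effect; 0% = vehicle wells and -100% = peptide control; nearly all actives have a fitted effect of over 45% in size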
#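 AMA1 (3D7) with his tag at 25 nM final met compounds first, then biotinylated RON2 peptide at 25 nM; detection used donor plus acceptor beads, 10 µg/mL apiece, read by AlphaScreen after 30 min at room temperature.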
# Pf growth 48h: inhibits P. falciparum growth in the first generation, 48 h; P. falciparum luciferase growth in erythrocytes, 48 h; Potency, µM (titrated, usually from 28.7 µM), for inactives: top-dose activity change, negative = inhibition, usual class: inhibitors; AID 504832; hit rate 5.9% among 310,000; also: potency is read from the fitted curve at half-maximal effect; % is scaled to controls: 0 for no effect and ±100 for the full control effect
#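 Luminescence readout; reporter = integrated firefly luciferase in P. falciparum. RBC culture at 2% hematocrit, 0.1% parasitemia final, 37 C/5% CO2; decreased signal taken as growth inhibition.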
# Shiga inhibitor: inhibitors of Shiga toxin in Vero cells | inhibition, % at 38.7 µM | Vero cells, Shiga toxin protein synthesis inhibition reporter | hit rate 9.2% among 290,000; in the data active = inhibition mostly above about 28%, no sharp cut-off; inactive = mostly below about 43%; also: 0% is about no effect
# SARS PLpro yeast: SARS-CoV PLP inhibition in yeast; S. cerevisiae expressing SARS-CoV PLpro, growth rescue; Potency, µM (top dose mostly 32.9 µM), inactives show at the highest dose activity, positive = growth rescue, hits mostly activators; hit rate 0.19% among 330,000; calls by dose curve; also: potency is read from the fitted curve at half-maximal effect; 0% is about no effect; nearly all actives have a fitted effect of over 55% in size
# An asterisk follows results filed as active; u = inconclusive; x = no result given; + = active, no number; [ ] = another dose, or the depositor's remark. Unless noted, calls follow the shape of the dose curve; as a rule, active = well fitted curve in the direction sought with a large enough effect; inconclusive = small, poorly fitted or top-dose-only effect, or another doubt; inactive = no such curve, though single readings can be large; an effect the other way counts as inactive or inconclusive.
SMILES,CHX counter,Pf growth 96h,AMA1 RON2 block,Pf growth 48h,Shiga inhibitor,SARS PLpro yeast
Nc1nc(N)nc(-c2cccc([N+](=O)[O-])c2)n1,x,x,-1.4%,x,x,x
CCOc1c2ccc(C(=O)NCCc3ccc(C)cc3)cc2nn1CC,0.8,41.9%,-2.6%,-14.2%,22.7,-6.1%
CNS(=O)(=O)c1ccc(NCC2COc3ccccc3O2)c([N+](=O)[O-])c1 (stereo unspecified),16.4*,-11.7%,-1.0%,13.2%,-5.3,1.9%
Cn1c(N)c(C(=O)COC(=O)c2ccccc2C(=O)c2ccccc2)c(=O)n(C)c1=O,x,-113.1%,9.6%,13.1µM*,x,0.7%
CCN(Cc1ccc(OC)c(F)c1)C(C)C(=O)Nc1ccc(S(=O)(=O)N2CCCC2)cc1 (stereo unspecified),x,u,4.8%,10.4µM*,x,1.3%
COCCN(C(=O)CSc1nnc(-c2cccs2)n1N)c1c(N)n(Cc2ccccc2)c(=O)[nH]c1=O,-1.3,-2.5%,15.4%,-1.6%,-2.7,4.5%
COc1cc(C2Nc3ccc4ccccc4c3C3=C2C(=O)CC(C)(C)C3)ccc1OCC(=O)O (stereo unspecified),-0.4,0.928µM*,1.0%,u,x,-3.7%
COc1ccc(OCc2cc(C(=O)NC(C)c3csc(C)n3)no2)c(Cl)c1 (stereo unspecified),62.6*,22.7%,-1.2%,39.2%,62.4*,-4.9%
CC(Sc1nc(N2CCOCC2)c2c(c1C#N)CC(C)(C)OC2)C(=O)Nc1ccccc1 (stereo unspecified),-1.3,x,3.4%,13.1µM*,8.1,16.0%
O=C(COC(=O)c1ccc([N+](=O)[O-])o1)NCc1ccccc1,x,x,-7.5%,x,x,1.1%
CCn1cc(CN2CCC(n3nccc3NC(=O)CCOc3ccccc3)CC2)cn1,0.5,u,-2.6%,3.4%,-17.3,0.8%
O=C(Nc1ccc2c(c1)OCO2)C(=O)c1c[nH]c2ccccc12,27.6*,-1.8%,-3.3%,161.0%,72.1*,-0.4%
CCc1ccccc1NC(=O)CNC(=O)CCc1nc2sc3c(c2c(=O)[nH]1)CCCC3,x,3.4%,-18.3%,4.6%,x,1.0%
Cn1c(-c2nonc2N)nc2ccccc21,0.3,10.4µM*,2.6%,25.2%,-4.2,9.9%
O=C(Nc1cnn(Cc2ccc(Cl)cc2Cl)c1)c1cc(-c2cccs2)on1,-1.1,u,3.2%,u,-7.7,-1.6%
O=S(=O)(c1ccc(F)cc1)N1CCN(C(=S)NCC2CCCO2)CC1 (stereo unspecified),x,2.08µM*,-2.4%,2.62µM*,x,3.2%
Cc1nc2ccc(-c3nc4ccccc4o3)cc2[nH]1,51.6*,u,-2.9%,167.6%,68.4*,-40.8%
Cc1noc(C)c1-c1ccc2ncnc(NCc3cccc(F)c3)c2c1,0.7,x,x,x,-3.8,x
O=C(c1ccc(F)cc1)C1CCN(C(=S)NCC2CCCO2)CC1 (stereo unspecified),5.7,u,10.3%,3.9%,19.4,-1.4%
Cc1ccc(NC(=O)CSc2nc(C)c(C)c(C)n2)c([N+](=O)[O-])c1,2.9,10.5%,-8.6%,-1.9%,-10.6,-3.3%
CS(=O)(=O)NN1C(=O)c2ccccc2NC1c1ccccc1F (stereo unspecified),0.1,0.4%,11.4%,37.8%,24.9,0.9%
O=C(NC(=O)c1ccccc1)Nc1ccccc1,41.9*,151.3%,-8.8%,28.9%,51.0*,-1.6%
CN1C(=O)c2ccccc2C(C(=O)NCC2CCCO2)C1c1c[nH]c2ccccc12 (stereo unspecified),7.1,u,-4.8%,-1.9%,-8.6,x
Cc1ccccc1NC(=O)c1cccnc1,-2.8,25.1%,5.8%,27.5%,-1.0,4.6%
CCN(CC)c1ccc(NC(=O)CCc2nnc3ccc(N4CCCC4)nn23)c(C)c1,1.0,u,-3.2%,11.7µM*,-1.0,-0.8%
SMILES,CHX counter,Pf growth 96h,AMA1 RON2 block,Pf growth 48h,Shiga inhibitor,SARS PLpro yeast
CC1(C)CC(=O)C=C(c2cn[nH]n2)C1,x,x,21.8%,x,x,x
COc1cc(/C=N/N2CCN(c3ccccc3OC)CC2)ccc1O,25.6*,3.4%,-16.3%,15.0%,+,-0.9%
COC(=O)c1cc(C(=O)OC)cc(-n2c(C)cc(C=O)c2C)c1,-2.9,0.5%,1.9%,-15.7%,-9.9,-2.1%
CC(C)(C)c1ccc(C(=O)Nc2ccc(C(=O)NCc3cccnc3)cc2)cc1,10.5,-1.0%,-4.3%,6.57µM*,20.7,0.2%
COc1cc(C2Nc3c(F)cccc3C3C=CCC32)cc(Br)c1OC (stereo unspecified),-1.3,4.3%,-15.0%,9.28µM*,18.5,-0.9%
CC(=O)Oc1ccccc1C(=O)N(C1CCCCC1)C1CCCCC1,-1.1,-22.7%,-3.3%,u,-15.9,0.2%

# Compound activity as filed in PubChem.
